# Only some compounds are listed: those with a hit (about 27% of all), similar ones and a draw of the others.
# CYP2C9 inh: blocks human cytochrome P450 2C9 | P11712 | CYP2C9 Supersomes, luciferin-H conversion, luminescence | inhibition, % at 5 µM | 20% of 96,000 active | AID 777;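 active = blocking of liver enzyme CYP2C9 beyond about 50% at 5 µM, limit read from the data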
# Target sequence (P11712 whole entry, looked up): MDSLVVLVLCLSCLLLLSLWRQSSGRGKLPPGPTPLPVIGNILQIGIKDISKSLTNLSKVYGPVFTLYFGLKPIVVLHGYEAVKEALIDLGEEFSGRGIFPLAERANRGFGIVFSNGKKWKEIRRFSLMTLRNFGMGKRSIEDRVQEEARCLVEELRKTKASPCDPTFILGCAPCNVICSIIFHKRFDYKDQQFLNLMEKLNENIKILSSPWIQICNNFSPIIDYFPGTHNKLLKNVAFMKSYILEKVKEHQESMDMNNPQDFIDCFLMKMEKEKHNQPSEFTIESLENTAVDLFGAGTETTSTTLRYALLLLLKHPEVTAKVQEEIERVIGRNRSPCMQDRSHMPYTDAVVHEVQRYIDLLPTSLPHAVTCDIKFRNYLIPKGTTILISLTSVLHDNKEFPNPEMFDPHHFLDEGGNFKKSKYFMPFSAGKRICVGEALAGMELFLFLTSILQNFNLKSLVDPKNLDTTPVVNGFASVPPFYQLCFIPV
# EphB4 antag: blocks human EphB4 binding to ephrin-B2. P54760. EphB4 LBD / TNYL-RAW-Alexa532 peptide, fluorescence polarization. inhibition, % at 7 µM. 0.15% of 97,000 active. AID 720;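 active = inhibition above the screen-wide mean inhibition plus 3 SD, cut at about 15% in these data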;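 also: 0% = DMSO wells and 100% = excess unlabeled TNYL-RAW peptide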
# CYP2C19 activ: increases human CYP2C19 enzyme activity; P33261; recombinant CYP2C19, luciferin-H EGE luminescence; hits give high values; 0 = fully inhibited enzyme, 1 = untreated enzyme; activation factor at 5 µM; 96,000 tested, under 10 active;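 active = activation factor of at least 2 at 5 µM in the primary screen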;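 also: 0 = wells with 2.5 mM tranylcypromine and 1 = vehicle-only wells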
# CYP2C19 inhib: human CYP2C19 inhibition; CYP2C19 Supersomes, luciferin-H EGE luminescence, 30 min; 21% of 96,000 active; inhibition, % at 5 µM; P33261;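 active = CYP2C19 inhibition above a set limit at 5 µM in the primary screen, cut at about 50% in these data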;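 also: plate controls were negative control wells for no effect and 2.5 mM tranylcypromine positive control for full effect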
# CYP2C9 activ: increases human cytochrome P450 2C9 activity; AID 1024; 1.4% of 96,000 active; recombinant CYP2C9, luciferin-H conversion, luminescence; hits give high values; factor 1 = untreated enzyme, 0 = blocked; P11712; activation factor at 5 µM;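 active = activation factor of 2 or more for CYP2C9 at a 5 µM dose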;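 also: 0 = sulfaphenazole-blocked wells and 1 = vehicle-only wells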
# Starred values were filed as active, the others as inactive; / = no result given.
SMILES,CYP2C9 inh,EphB4 antag,CYP2C19 activ,CYP2C19 inhib,CYP2C9 activ
O=C(O)c1cccc(CN2C(=O)CSC2=O)c1,14,-12,0.5,46,0.9
CCC(SC1=N/C(=C/c2ccccc2OC)C(=O)N1c1ccccc1)C(=O)Nc1cc(C)on1 (stereo unspecified),67*,-7,0.8,24,0.3
Cc1cc(N2CCN(S(=O)(=O)c3ccc(Cl)cc3)CC2)c2ccccc2n1,40,-5,0.2,82*,0.6
O=C(CN1CCc2ccccc21)Nc1ccc2c(c1)OCO2,20,0,0.6,43,0.8
CCCCCC(=O)NC(NC(=S)N1CCOCC1)C(Cl)(Cl)Cl (stereo unspecified),/,7,/,/,/
Cc1cc(NC(=O)c2ccco2)no1,10,-4,1,1,0.9
CN(C1=NC(=O)C(CC(=O)Nc2ccc(Br)cc2)S1)c1ccc(O)cc1 (stereo unspecified),62*,7,0.9,10,0.4
Cc1ccc(-c2cc(C(=O)NCCCn3ccnc3)c3cc(Br)ccc3n2)o1,100*,4,0.1,94*,0
Cc1ccc(NC2=NCC(=O)N2Cc2ccc3c(c2)OCO3)c(C)c1,79*,/,0,96*,0.2
CSc1nsc(SCCN2C(=O)c3ccccc3C2=O)n1,52*,3,0.2,80*,0.5
CN1C(=O)c2ccc(S(=O)(=O)c3ccc(C(=O)O)cc3)cc2C1=O,-2,-6,1,-4,1
COc1ccc(C(=O)c2c[nH]c(C(=O)NCc3cccnc3)c2)cc1,14,2,0.8,17,0.9
CC1Cc2ccccc2N1CC(=O)Nc1ccc2c(c1)OCO2 (stereo unspecified),4,-3,0.7,31,1
Cc1c(NC(=O)c2cc3nc(-c4ccc(Br)cc4)cc(C(F)(F)F)n3n2)c(=O)n(-c2ccccc2)n1C,/,-2,/,/,/
CC1(C)CC(C2N3CC4(C)CN2CC(C)(C3)C4=O)CCO1 (stereo unspecified),-3,8,1,-1,1
O=C(COC(=O)CCNS(=O)(=O)c1ccc2c(c1)OCCO2)NC1CCCc2ccccc21 (stereo unspecified),-18,/,0.4,62*,1.2
Cc1cccc(OC(=O)c2ccc3nccnc3c2)c1,54*,-4,0.9,7,0.5
CC(=O)c1cccc(NC(=O)C2CC(=O)N(Cc3ccccc3)C2)c1 (stereo unspecified),25,6,0.7,34,0.7
O=C(Nc1ccc2c(c1)C(=O)N(C1CCCCC1)C2=O)C1CCCO1 (stereo unspecified),72*,5,0.6,44,0.3
CCOC(=O)c1c(C)[nH]c(C(=O)COC(=O)CNC(=O)C2CCCCC2)c1C,37,-8,0.9,13,0.6
CCOC(=O)NC1(NC2CCCCC2)Oc2ccccc2O1,57*,4,0.7,34,0.4
COC(=O)C(C)N(C(=O)c1cccc(Cl)c1)c1c(C)cccc1C (stereo unspecified),62*,-2,0.3,72*,0.4
Cc1ccc(CNC(=O)c2ccccc2N)cc1,10,-3,0.7,28,0.9
O=c1[nH]cnc2nc3n(c12)CCCCC3,-33,3,1.2,-21,1.3
Cc1cc(F)ccc1S(=O)(=O)Nc1ccccc1C(=O)Nc1ccc2[nH]c(=O)[nH]c2c1,81*,/,0.9,9,0.2
SMILES,CYP2C9 inh,EphB4 antag,CYP2C19 activ,CYP2C19 inhib,CYP2C9 activ
Nc1ccc(-n2ccnc2)cc1,52*,-4,0.4,58*,0.5
Cc1ccc(CNC(=O)COC(=O)c2c(C)noc2C)cc1,6,-3,0.1,86*,0.9
CC(=O)Oc1ccc2c(c1)cc(C)n2C,/,6,/,/,/
Cc1cc2ccccc2n1CCNC(=O)c1cccs1,45,0,0.5,53*,0.5
CCC(=O)Nc1ccc(NC(=O)CSc2nc3cc4c(cc3cc2C)CCC4)cc1,24,6,1,-3,0.8
O=C(CCS(=O)(=O)c1ccc(Br)s1)NC1CCCCCC1,2,8,1.1,-10,1
COc1cccc(N(C(=O)Cn2nnc(-c3ccc(C)cc3)n2)C(C(=O)NC(C)(C)C)c2c[nH]c3ccccc23)c1 (stereo unspecified),88*,5,0.6,40,0.1
Cc1ccc(Cl)cc1N1CCN(C(=O)C2CCN(S(=O)(=O)c3cccnc3)CC2)CC1,55*,0,0.4,61*,0.5
COc1ccc(C2C=C(c3ccccc3)Nc3nc(CCCO)nn32)cc1 (stereo unspecified),67*,-3,0.7,28,0.3
CCn1c(=N)n(CC(=O)OC)c2ccccc21,4,1,1,4,1
Cc1ccc2c(Cl)cc(Cl)c(OCc3c(C)noc3C)c2n1,8,-6,0.3,67*,0.9
COC(=O)Cn1c(=O)c2c(nc(Br)n2CC(=O)OC)n(C)c1=O,-6,5,1,0,1.1
CSc1ccccc1NC(=O)CN(c1cc(C)cc(C)c1)S(C)(=O)=O,71*,-3,0.4,58*,0.3
CCCCC(=O)Nc1nn(CC(C)C)c2nc3ccccc3cc12,29,-1,0.7,30,0.7
C=CCn1c(CNc2ccccc2)nnc1SCC(=O)N/N=C/c1ccccc1O,10,2,1,-4,0.9
O=C(c1c(O)c2ccccc2oc1=O)C1CCC1,28,-11,1.1,-7,0.7
CN1C(=O)NC(NC(=O)c2ccncc2)(C(F)(F)F)C1=O (stereo unspecified),-5,-7,1,-1,1
CCn1c(CC(=O)Nc2cccc(OC)c2)nnc1SCC(=O)N1CCN(c2ccccc2)CC1,59*,2,0.6,42,0.4
CC(C)(C)NC(=O)CN(C(=O)CS(=O)CC(=O)Nc1ccc(F)cc1)c1ccc(Cl)cc1 (stereo unspecified),45,-4,1,2,0.5
O=[N+]([O-])c1cccc(-c2nc(-c3cccs3)c(-c3cccs3)[nH]2)c1,58*,1,0.9,12,0.4
COC(=O)c1ccc(OC)c(CSc2nnc(COc3cccc(C)c3)o2)c1,90*,/,0,96*,0.1
O=C(NC1CCCC1)C(c1ccc(O)cc1)N(CC1CCCO1)C(=O)C1COc2ccccc2O1 (stereo unspecified),70*,1,0.4,56*,0.3
Cc1cccc(N(CC(=O)NC2CCCC2)C(=O)CS(=O)CC(=O)Nc2ccc3c(c2)OCO3)c1C (stereo unspecified),/,-3,/,/,/
Cc1ccc(C(=O)Nc2ccccc2C(N)=O)o1,-10,2,1,-4,1.1
Cc1cc(OCCCC(=O)N2CCCCC2)cc(C)c1Cl,-2,3,0.1,93*,1
Cc1cc(=O)[nH]c(SCCOc2ccc(OC(C)C)cc2)n1,75*,2,0.3,66*,0.3
O=C(CSc1n[nH]c(-c2ccco2)n1)Nc1sc2c(c1C(=O)Nc1ccccc1)CCCC2,84*,-2,0.5,48,0.2
O=C(c1ccco1)N1CCN(C(c2cccs2)c2nnnn2C2CCCC2)CC1 (stereo unspecified),68*,5,0.5,55*,0.3
